Source: PubChem BioAssay AID1159580 (chemical genetic matrix, 2015)
Among all 5,500 compounds or so, about 2,000 (36%) were called active. Inconclusive results (about 18%) are left out. Cut-off read from the data, not from the text of the source: active = normalized growth mostly below about 0.91 (no sharp cut-off); inconclusive = no clear call, values can overlap the other calls; inactive = mostly above about 0.92. This is one part of the list.

Test: chemical genetic growth profiling, strain panel (AID 1159580);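 note: tested at 20 µM; growth read once vehicle control cultures reached saturation at 30 °C; 1 = growth at the plate median or of vehicle wells; lower values mean less growth of the strain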
Conditions: S. cerevisiae deletion strains, growth OD

Measured: normalized growth

N#Cc1c(Cl)cccc1N1CCC(C(=O)NC(=O)Nc2ccc(Cl)cc2)CC1
inactive: locus YAL013W, strain DEP1, active compounds read low 0.998 | locus YBR229C, strain ROT2, active compounds read low 1.01 | locus YDL101C, strain DUN1, active compounds read low 1 | locus YDL134C, strain PPH21, active compounds read low 1.03 | locus YDR150W, strain NUM1, active compounds read low 1.04 | locus YEL061C, strain CIN8, active compounds read low 1.01 | locus YGR078C, strain PAC10, active compounds read low 1.01 | locus YHR030C, strain SLT2, active compounds read low 1.04 | locus YHR087W, strain rtc3, active compounds read low 1.02 | locus YJL187C, strain SWE1, active compounds read low 1.01 | locus YJR043C, strain POL32, active compounds read low 1 | locus YJR075W, strain HOC1, active compounds read low 1.05 | locus YLR039C, strain RIC1, active compounds read low 1.01 | locus YLR058C, strain SHM2 (second series), active compounds read low 1.03 | locus YLR085C, strain ARP6, active compounds read low 1.07 | locus YLR262C, strain YPT6, active compounds read low 0.998 | locus YML094W, strain GIM5, active compounds read low 1.04 | locus YMR219W, strain ESC1, active compounds read low 1.02 | locus YMR263W, strain SAP30, active compounds read low 1.01 | locus YMR307W, strain GAS1, active compounds read low 1.03 | locus YNL153C, strain GIM3, active compounds read low 1.01 | locus YNL298W, strain CLA4 (second series), active compounds read low 1.02 | locus YNL322C, strain KRE1, active compounds read low 1.01 | locus YNR030W, strain Alg12, active compounds read low 1.03 | locus YPL055C, strain LGE1, active compounds read low 1.1 | locus YPL241C, strain CIN2, active compounds read low 1.01 | locus YPR135W, strain CTF4, active compounds read low 1.04
